Compounds with a hit are over-represented: about 6.7% of the library has one in this group of screens.
Pf Dd2 growth: inhibitors of Plasmodium falciparum Dd2 growth | P. falciparum Dd2 growth, SYBR Green, 72 h; active compounds read low | activity change, % at 10 µM | actives 2.3% (n = 94,000); in the data active = activity change below about -80%; inconclusive = no clear call, values can overlap the other calls
T cruzi growth-1: T. cruzi proliferation inhibition | AID 624255 | inhibition, % at 8.34 µM | actives 5.9% (n = 77,000) | T. cruzi beta-gal in NIH3T3, GalScreen luminescence, 90 h;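 active = mean inhibition above about 93%, with at least 55% of replicates each passing it, limit read from the data, passing the limit was not always enough; inconclusive = only one of those two conditions holds; inactive = neither condition holds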
C diff growth: C. difficile growth inhibition; Clostridium difficile clinical isolate growth, OD600, 24 h; active compounds read low; growth activity, negative = inhibition, % at 16 µg/mL (by protocol); AID 1259249; actives 0.25% (n = 86,000);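 active = mean growth activity at or below -80% and every replicate also at or below -80%; inconclusive = mean at or below -80% but some replicate above -80%; inactive = mean growth activity above -80%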;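 note: 0% = DMSO wells and -100% = levofloxacin 16 µg/mL wells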
T cruzi growth-2: blocks T. cruzi growth in NIH3T3 host cells; inhibition, % at 8.35 µM; T. cruzi beta-gal in NIH3T3, GalScreen luminescence, 90 h; shares compounds with T cruzi growth-1; actives 72% (n = 5,600);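 active = mean replicate inhibition above about 95% and at least 55% of replicates individually reaching it, limit read from the data; inconclusive = only one of the two criteria is met; inactive = neither criterion is met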
T cruzi growth-3: Trypanosoma cruzi proliferation inhibition; shares compounds with T cruzi growth-1; T. cruzi beta-gal in NIH3T3, GalScreen luminescence, 90 h; inhibition, % at 2.09 µM; actives 21% (n = 5,600); AID 651740;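 active = mean inhibition above about 95%, with at least 55% of replicates also reaching it, limit read from the data; inconclusive = meets just one of the two conditions; inactive = meets neither condition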;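 note: plate controls were neutral control median for no effect and positive control median for full effect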
NIH3T3 tox: cytotoxicity in mouse NIH/3T3 fibroblasts; cytotoxicity (signal decrease), % at 8.35 µM; AID 651742; shares compounds with T cruzi growth-1; actives 14% (n = 5,600); NIH/3T3 viability, CellTiter-Glo ATP luminescence, 90 h;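 active = mean signal decrease across replicates above about 35% based on untreated-well scatter, with enough replicates individually passing, limit read from the data; inconclusive = no rule stated though some were filed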;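 note: 0% = median of neutral control wells and 100% = median of positive control wells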
3T3 cytotox 2: cytotoxicity in mouse NIH/3T3 fibroblasts; shares compounds with T cruzi growth-1; NIH/3T3 viability, CellTiter-Glo ATP luminescence, 90 h; inhibition, % at 24.9 µM; actives 56% (n = 5,600);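 active = mean loss of cell viability signal at or above a set limit, and enough replicates individually reaching it; inconclusive = meets only the mean limit or only the replicate share; inactive = meets neither condition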;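 note: 0% = median of neutral control wells and 100% = median of positive control wells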
The depositor's hits bear a star; ? = inconclusive; . = no result shown.

SMILES	Pf Dd2 growth	T cruzi growth-1	C diff growth	T cruzi growth-2	T cruzi growth-3	NIH3T3 tox	3T3 cytotox 2
Cc1ccc(S(=O)(=O)N(C)C[C@@H]2OCCCC[C@H](C)Oc3ccc(NC(=O)Nc4c(C)noc4C)cc3C(=O)N([C@@H](C)CO)C[C@H]2C)cc1	-55	-21	5	.	.	.	.
C[C@H]1CN([C@@H](C)CO)C(=O)c2c(c3ccccc3n2C)-c2ccccc2CO[C@@H]1CN(C)S(=O)(=O)c1ccccc1	-79	91	.	.	.	.	.
C/C=C/c1ccc2c(c1)O[C@@H](CN(C)Cc1cccnc1)[C@H](C)CN([C@@H](C)CO)S2(=O)=O	-24	106*	-5	101*	82	38*	70*
CN1C(=O)c2cc(NC(=O)c3cc(F)cc(F)c3)ccc2OC[C@H]2O[C@@H](CC(=O)O)CC[C@@H]21	-2	39	-7	.	.	.	.
C[C@H]1CCCCO[C@@H](CN(C)Cc2ccc(C(F)(F)F)cc2)[C@@H](C)CN([C@@H](C)CO)C(=O)c2cc(NC(=O)Nc3ccc(F)cc3)ccc2O1	-57	94	.	.	.	.	.
C[C@@H]1CN([C@@H](C)CO)C(=O)c2cc(NC(=O)Nc3ccc4c(c3)OCO4)ccc2O[C@@H](C)CCCCO[C@@H]1CN(C)Cc1ccc(C(F)(F)F)cc1	-62	94	.	.	.	.	.
Cc1noc(C)c1NC(=O)Nc1ccc2c(c1)CC(=O)N([C@H](C)CO)C[C@H](C)[C@@H](CN(C)C(=O)Nc1ccc3c(c1)OCO3)O2	1	-10	-4	.	.	.	.
C[C@@H]1CN([C@@H](C)CO)C(=O)c2cccc(NC(=O)Nc3ccc4c(c3)OCO4)c2O[C@H]1CN(C)Cc1ccc(C(=O)Nc2ccccc2N)cc1	-85*	115*	.	110*	?	16	30*
CCN1[C@H](C(=O)OC)[C@@H](CO)[C@@H]2Cn3c(ccc(-c4cccc(C(=O)N(C)C)c4)c3=O)[C@@H]21	-19	96*	4	-38	-44	-12	-14
C[C@H](CO)N1C[C@H](C)[C@H](CN(C)C(=O)Nc2ccc(C(F)(F)F)cc2)OCCCC[C@H](C)Oc2ccc(NS(=O)(=O)c3ccccc3)cc2C1=O	-50	?	7	90	103*	-10	-1
O=C(C[C@@H]1C[C@@H]2c3cc(NS(=O)(=O)c4ccc(F)cc4)ccc3O[C@@H]2[C@H](CO)O1)NCc1ccccc1	-7	-14	.	.	.	.	.
CCCNC(=O)N1CC2(CN(C(=O)CN(C)C)C2)c2c(n(C)c3cc(OC)ccc23)[C@H]1CO	33	.	3	.	.	.	.
Cc1noc(C)c1S(=O)(=O)Nc1ccc2c(c1)C(=O)N([C@H](C)CO)C[C@@H](C)[C@@H](CN(C)Cc1ccc3c(c1)OCO3)OCCCC[C@H](C)O2	-73	104*	3	110*	65	10	34*
COc1ccc2c3c(n(C)c2c1)[C@@H](CO)N(C(=O)NC(C)C)CC31CCN(CC2CC2)CC1	-37	.	2	.	.	.	.
C[C@@H]1CN([C@@H](C)CO)C(=O)c2cc(NS(=O)(=O)c3ccc(F)cc3)ccc2O[C@@H](C)CCCCO[C@H]1CN(C)S(=O)(=O)c1ccc(Cl)cc1	-51	106	1	.	.	.	.
C[C@@H]1CN([C@@H](C)CO)C(=O)Cc2cc(NC(=O)CCN3CCOCC3)ccc2O[C@@H]1CN(C)C(=O)NC1CCCCC1	16	21	-1	.	.	.	.
C[C@H](CO)N1C[C@H](C)[C@@H](CN(C)C(=O)C2CC2)Oc2ncc(C3=CCCC3)cc2C1=O	15	-18	.	.	.	.	.
CC(C)NC(=O)Nc1ccc2c(c1)C(=O)N([C@@H](C)CO)C[C@@H](C)[C@@H](CN(C)S(=O)(=O)c1ccc(Cl)cc1)OCCCC[C@@H](C)O2	-70	108*	2	101*	41	-13	0
Fc1ccccc1-c1ccc(C2[C@@H]3CN(Cc4ccccn4)C[C@H]2N3)cc1 (stereo partly drawn)	-4	.	-13	.	.	.	.
Cc1noc(C)c1S(=O)(=O)Nc1ccc2c(c1)CC(=O)N([C@@H](C)CO)C[C@@H](C)[C@H](CN(C)CC1CCCCC1)O2	-47	-1	-6	.	.	.	.
C[C@H]1CCCCO[C@@H](CN(C)S(=O)(=O)c2ccc(Cl)cc2)[C@@H](C)CN([C@@H](C)CO)C(=O)c2cc(NS(=O)(=O)c3ccc(F)cc3)ccc2O1	-64	102*	-1	105*	110*	-4	-14
